# PubChem BioAssay AID1159580 (chemical genetic matrix, 2015)
# The whole screen tested about 5,500 compounds, of which about 2,000 (36%) were called active. Another 18% or so got no clear call; they are omitted. This is one part of the list. A number with no mark means an inactive call. Rule as the data show it: active = normalized growth mostly below about 0.91 (no sharp cut-off); inconclusive = no clear call, values can overlap the other calls; inactive = mostly above about 0.92.
# Assay: chemical genetic growth profiling, strain panel (AID 1159580);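 also: tested at 20 µM; growth read once vehicle control cultures reached saturation at 30 °C; 1 = growth at the plate median or of vehicle wells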
# Details: S. cerevisiae deletion strains, growth OD
compound,measurement,setting,value
CN1/C(=C/C=C/c2ccc3ccccc3[n+]2C)C=Cc2ccccc21,normalized growth,"locus YAR019C, strain CDC15, stronger effect = lower value",0.675 (active)
same,normalized growth,"locus YBL105C, strain PKC1, stronger effect = lower value",0.837 (active)
same,normalized growth,"locus YBR135W, strain CKS1, stronger effect = lower value",0.901
same,normalized growth,"locus YBR136W, strain MEC1, stronger effect = lower value",0.893 (active)
same,normalized growth,"locus YBR160W, strain CDC28, stronger effect = lower value",0.919
same,normalized growth,"locus YDL017W, strain CDC7, stronger effect = lower value",0.903 (active)
same,normalized growth,"locus YDL028C, strain MPS1, stronger effect = lower value",0.928
same,normalized growth,"locus YDL101C, strain DUN1, stronger effect = lower value",0.362 (active)
same,normalized growth,"locus YDL108W, strain KIN28, stronger effect = lower value",0.912
same,normalized growth,"locus YDL132W, strain cdc53, stronger effect = lower value",0.653 (active)
same,normalized growth,"locus YDL214C, strain PRR2, stronger effect = lower value",0.185 (active)
same,normalized growth,"locus YDR052C, strain DBF4, stronger effect = lower value",0.889 (active)
same,normalized growth,"locus YDR054C, strain cdc34, stronger effect = lower value",0.581 (active)
same,normalized growth,"locus YDR226W, strain ADK1, stronger effect = lower value",0.961
same,normalized growth,"locus YDR477W, strain SNF1, stronger effect = lower value",0.226 (active)
same,normalized growth,"locus YER123W, strain YCK3, stronger effect = lower value",0.204 (active)
same,normalized growth,"locus YER133W, strain GLC7, stronger effect = lower value",0.18 (active)
same,normalized growth,"locus YFL009W, strain cdc4, stronger effect = lower value",0.684 (active)
same,normalized growth,"locus YFL029C, strain CAK1, stronger effect = lower value",0.603 (active)
same,normalized growth,"locus YFR003C, strain YPI1, stronger effect = lower value",0.883 (active)
same,normalized growth,"locus YFR019W, strain FAB1, stronger effect = lower value",0.217 (active)
same,normalized growth,"locus YFR028C, strain CDC14, stronger effect = lower value",0.885 (active)
same,normalized growth,"locus YGR040W, strain KSS1, stronger effect = lower value",0.215 (active)
same,normalized growth,"locus YGR052W, strain FMP48, stronger effect = lower value",0.212 (active)
same,normalized growth,"locus YGR092W, strain DBF2, stronger effect = lower value",0.148 (active)
same,normalized growth,"locus YHR030C, strain SLT2, stronger effect = lower value",0.177 (active)
same,normalized growth,"locus YHR079C, strain IRE1, stronger effect = lower value",0.182 (active)
same,normalized growth,"locus YHR082C, strain KSP1, stronger effect = lower value",0.224 (active)
same,normalized growth,"locus YHR205W, strain SCH9, stronger effect = lower value",0.132 (active)
same,normalized growth,"locus YIL147C, strain SLN1, stronger effect = lower value",0.905
same,normalized growth,"locus YJL095W, strain BCK1, stronger effect = lower value",0.208 (active)
same,normalized growth,"locus YJL157C, strain FAR1, stronger effect = lower value",0.174 (active)
same,normalized growth,"locus YJR016C, strain ILV3, stronger effect = lower value",0.828 (active)
same,normalized growth,"locus YJR066W, strain TOR1 (second series), stronger effect = lower value",0.196 (active)
same,normalized growth,"locus YJR066W, strain TOR1, stronger effect = lower value",0.197 (active)
same,normalized growth,"locus YKL048C, strain ELM1, stronger effect = lower value",0.291 (active)
same,normalized growth,"locus YKL067W, strain YNK1, stronger effect = lower value",0.162 (active)
same,normalized growth,"locus YKL101W, strain HSL1, stronger effect = lower value",0.199 (active)
same,normalized growth,"locus YKL193C, strain SDS22, stronger effect = lower value",0.655 (active)
same,normalized growth,"locus YKL203C, strain TOR2, stronger effect = lower value",0.209 (active)
same,normalized growth,"locus YLR113W, strain HOG1, stronger effect = lower value",0.29 (active)
same,normalized growth,"locus YLR133W, strain CKI1, stronger effect = lower value",0.341 (active)
same,normalized growth,"locus YLR403W, strain SFP1, stronger effect = lower value",0.0454 (active)
same,normalized growth,"locus YML070W, strain DAK1, stronger effect = lower value",0.209 (active)
same,normalized growth,"locus YMR001C, strain CDC5, stronger effect = lower value",0.816 (active)
same,normalized growth,"locus YMR205C, strain PFK2 (second series), stronger effect = lower value",0.325 (active)
same,normalized growth,"locus YNL006W, strain LST8, stronger effect = lower value",0.793 (active)
same,normalized growth,"locus YNL020C, strain ARK1, stronger effect = lower value",0.243 (active)
same,normalized growth,"locus YNL161W, strain CBK1, stronger effect = lower value",0.658 (active)
same,normalized growth,"locus YNL183C, strain NPR1, stronger effect = lower value",0.197 (active)
same,normalized growth,"locus YNL207W, strain RIO2, stronger effect = lower value",0.528 (active)
same,normalized growth,"locus YNL222W, strain SSU72, stronger effect = lower value",0.708 (active)
same,normalized growth,"locus YNL307C, strain MCK1 (second series), stronger effect = lower value",0.189 (active)
same,normalized growth,"locus YOL136C, strain PFK27, stronger effect = lower value",0.188 (active)
same,normalized growth,"locus YOR061W, strain CKA2, stronger effect = lower value",0.181 (active)
same,normalized growth,"locus YOR119C, strain RIO1, stronger effect = lower value",0.221 (active)
same,normalized growth,"locus YOR231W, strain MKK1, stronger effect = lower value",0.198 (active)
same,normalized growth,"locus YOR329C, strain SCD5, stronger effect = lower value",0.702 (active)
same,normalized growth,"locus YPL031C, strain PHO85, stronger effect = lower value",0.198 (active)
same,normalized growth,"locus YPL153C, strain RAD53, stronger effect = lower value",0.178 (active)
same,normalized growth,"locus YPL204W, strain HRR25, stronger effect = lower value",0.177 (active)
same,normalized growth,"locus YPL209C, strain IPL1, stronger effect = lower value",0.748 (active)
same,normalized growth,"locus YPL256C, strain CLN2, stronger effect = lower value",0.25 (active)
same,normalized growth,"locus YPR025C, strain CCL1, stronger effect = lower value",0.821 (active)
same,normalized growth,"locus YPR106W, strain ISR1, stronger effect = lower value",0.929
same,normalized growth,"locus YPR111W, strain DBF20, stronger effect = lower value",0.902
same,normalized growth,"strain NNK1, stronger effect = lower value",0.536 (active)
same,normalized growth,"strain TSCII, stronger effect = lower value",0.604 (active)
